# Assay results reported in the supplement of paper PMC12282887.
# ± gives the standard deviation of the averaged measurements.
# Experiments:
# Test in all cases: promoter activity interaction Z-score (Lux/OD deviation from empty-vector control); higher = stronger promoter induction by the compound
# [1] = tested on: E. coli BW25113 acrABp lux reporter
# In short: (§1)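 E. coli BW25113 luxCDABE reporter strains grew at 37°C in 40 µl LB Lennox in 384-well plates, with OD600 and luminescence read every 30 min for 12 h. After integration over 0–8 h for wild type or 1–9 h for deletion strains, wells under 10% of the median growth value were removed. Each score is the Z-transformed residual of growth-normalised luminescence fitted against a control.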
# [2] = tested on: E. coli BW25113 micFp lux reporter
# In short: as §1
# [3] = tested on: E. coli BW25113 ompFp lux reporter
# In short: as §1
# [4] = tested on: E. coli BW25113 robp lux reporter
# In short: as §1
# [5] = tested on: E. coli BW25113 soxSp lux reporter
# In short: as §1
# [6] = tested on: E. coli BW25113 tolCp lux reporter
# In short: as §1
# [7] = 1 µg/ml, genetic background: wild type
# [8] = 1 µg/ml, genetic background: ΔmarA
# [9] = 1 µg/ml, genetic background: Δrob
# [10] = 1 µg/ml, genetic background: ΔsoxS
# [11] = 1.9 µg/ml, genetic background: wild type
# [12] = 1.9 µg/ml, genetic background: ΔmarA
# [13] = 1.9 µg/ml, genetic background: Δrob
# [14] = 1.9 µg/ml, genetic background: ΔsoxS
# [15] = 3.8 µg/ml, genetic background: wild type
# [16] = 3.8 µg/ml, genetic background: ΔmarA
# [17] = 3.8 µg/ml, genetic background: Δrob
# [18] = 3.8 µg/ml, genetic background: ΔsoxS
# [19] = 7.7 µg/ml, genetic background: wild type
# [20] = 7.7 µg/ml, genetic background: ΔmarA
# [21] = 7.7 µg/ml, genetic background: Δrob
# [22] = 7.7 µg/ml, genetic background: ΔsoxS
compound,measurement,setting,value
NC1CONC1=O (stereo unspecified) [Cycloserine D],promoter activity interaction Z-score,[1]; [7],0.0277 ± 0.22
same,promoter activity interaction Z-score,[1]; [8],0.657 ± 0.33
same,promoter activity interaction Z-score,[1]; [9],-0.0729 ± 0.055
same,promoter activity interaction Z-score,[1]; [10],0.00357 ± 0.22
same,promoter activity interaction Z-score,[1]; [11],-0.389 ± 0.056
same,promoter activity interaction Z-score,[1]; [12],0.57 ± 0.12
same,promoter activity interaction Z-score,[1]; [13],0.0199 ± 0.26
same,promoter activity interaction Z-score,[1]; [14],-0.339 ± 0.62
same,promoter activity interaction Z-score,[1]; [15],-0.136 ± 0.039
same,promoter activity interaction Z-score,[1]; [16],-0.29 ± 0.2
same,promoter activity interaction Z-score,[1]; [17],0.00284 ± 0.03
same,promoter activity interaction Z-score,[1]; [18],-0.0366 ± 0.12
same,promoter activity interaction Z-score,[1]; [19],-0.588 ± 0.2
same,promoter activity interaction Z-score,[1]; [20],-0.128 ± 0.24
same,promoter activity interaction Z-score,[1]; [21],-0.0882 ± 0.11
same,promoter activity interaction Z-score,[1]; [22],-0.319 ± 0.24
same,promoter activity interaction Z-score,[2]; [7],0.0376 ± 0.12
same,promoter activity interaction Z-score,[2]; [8],-0.00943 ± 0.084
same,promoter activity interaction Z-score,[2]; [9],-0.118 ± 0.074
same,promoter activity interaction Z-score,[2]; [10],-0.0115 ± 0.022
same,promoter activity interaction Z-score,[2]; [11],-0.417 ± 0.2
same,promoter activity interaction Z-score,[2]; [12],-0.00494 ± 0.0052
same,promoter activity interaction Z-score,[2]; [13],-0.0732 ± 0.01
same,promoter activity interaction Z-score,[2]; [14],-0.388 ± 0.035
same,promoter activity interaction Z-score,[2]; [15],-0.305 ± 0.5
same,promoter activity interaction Z-score,[2]; [16],-0.0376 ± 0.047
same,promoter activity interaction Z-score,[2]; [17],-0.0224 ± 0.047
same,promoter activity interaction Z-score,[2]; [18],-0.251 ± 0.019
same,promoter activity interaction Z-score,[2]; [19],-0.38 ± 0.0041
same,promoter activity interaction Z-score,[2]; [20],0.0683 ± 0.028
same,promoter activity interaction Z-score,[2]; [21],0.105 ± 0.092
same,promoter activity interaction Z-score,[2]; [22],-0.294 ± 0.16
same,promoter activity interaction Z-score,[3]; [7],0.314 ± 0.21
same,promoter activity interaction Z-score,[3]; [8],0.134 ± 0.086
same,promoter activity interaction Z-score,[3]; [9],-0.394 ± 0.46
same,promoter activity interaction Z-score,[3]; [10],0.0539 ± 0.036
same,promoter activity interaction Z-score,[3]; [11],-0.14 ± 0.24
same,promoter activity interaction Z-score,[3]; [12],0.387 ± 0.13
same,promoter activity interaction Z-score,[3]; [13],-0.422 ± 0.075
same,promoter activity interaction Z-score,[3]; [14],-0.381 ± 0.19
same,promoter activity interaction Z-score,[3]; [15],-0.202 ± 0.043
same,promoter activity interaction Z-score,[3]; [16],0.194 ± 0.031
same,promoter activity interaction Z-score,[3]; [17],0.0558 ± 0.16
same,promoter activity interaction Z-score,[3]; [18],0.0329 ± 0.09
same,promoter activity interaction Z-score,[3]; [19],-0.567 ± 0.3
same,promoter activity interaction Z-score,[3]; [20],0.0892 ± 0.075
same,promoter activity interaction Z-score,[3]; [21],0.153 ± 0.069
same,promoter activity interaction Z-score,[3]; [22],-0.485 ± 0.02
same,promoter activity interaction Z-score,[4]; [7],0.73 ± 0.71
same,promoter activity interaction Z-score,[4]; [8],0.0767 ± 0.37
same,promoter activity interaction Z-score,[4]; [9],0.466 ± 0.27
same,promoter activity interaction Z-score,[4]; [10],0.49 ± 0.31
same,promoter activity interaction Z-score,[4]; [11],-0.277 ± 0.26
same,promoter activity interaction Z-score,[4]; [12],0.295 ± 0.52
same,promoter activity interaction Z-score,[4]; [13],0.186 ± 0.67
same,promoter activity interaction Z-score,[4]; [14],0.471 ± 0.99
same,promoter activity interaction Z-score,[4]; [15],-0.466 ± 0.068
same,promoter activity interaction Z-score,[4]; [16],0.31 ± 0.081
same,promoter activity interaction Z-score,[4]; [17],0.0139 ± 0.21
same,promoter activity interaction Z-score,[4]; [18],-0.224 ± 0.093
same,promoter activity interaction Z-score,[4]; [19],-1.02 ± 0.081
same,promoter activity interaction Z-score,[4]; [20],-0.102 ± 0.31
same,promoter activity interaction Z-score,[4]; [21],-0.282 ± 0.25
same,promoter activity interaction Z-score,[4]; [22],-0.361 ± 0.67
same,promoter activity interaction Z-score,[5]; [7],0.217 ± 0.043
same,promoter activity interaction Z-score,[5]; [8],0.0924 ± 0.0091
same,promoter activity interaction Z-score,[5]; [9],0.0464 ± 0.16
same,promoter activity interaction Z-score,[5]; [10],0.093 ± 0.016
same,promoter activity interaction Z-score,[5]; [11],-0.193 ± 0.011
same,promoter activity interaction Z-score,[5]; [12],0.076 ± 0.02
same,promoter activity interaction Z-score,[5]; [13],-0.205 ± 0.024
same,promoter activity interaction Z-score,[5]; [14],0.164 ± 0.2
same,promoter activity interaction Z-score,[5]; [15],-0.0918 ± 0.052
same,promoter activity interaction Z-score,[5]; [16],-0.113 ± 0.019
same,promoter activity interaction Z-score,[5]; [17],0.0335 ± 0.083
same,promoter activity interaction Z-score,[5]; [18],-0.0149 ± 0.074
same,promoter activity interaction Z-score,[5]; [19],-0.198 ± 0.27
same,promoter activity interaction Z-score,[5]; [20],-0.171 ± 0.14
same,promoter activity interaction Z-score,[5]; [21],-0.117 ± 0.11
same,promoter activity interaction Z-score,[5]; [22],-0.174 ± 0.047
same,promoter activity interaction Z-score,[6]; [7],0.33 ± 0.084
same,promoter activity interaction Z-score,[6]; [8],1.18 ± 0.26
same,promoter activity interaction Z-score,[6]; [9],-0.401 ± 0.15
same,promoter activity interaction Z-score,[6]; [10],-0.259 ± 0.83
same,promoter activity interaction Z-score,[6]; [11],-0.543 ± 0.64
same,promoter activity interaction Z-score,[6]; [12],-0.33 ± 0.62
same,promoter activity interaction Z-score,[6]; [13],-0.224 ± 0.69
same,promoter activity interaction Z-score,[6]; [14],0.645 ± 0.11
same,promoter activity interaction Z-score,[6]; [15],0.289 ± 0.26
same,promoter activity interaction Z-score,[6]; [16],0.197 ± 0.06
same,promoter activity interaction Z-score,[6]; [17],0.242 ± 0.12
same,promoter activity interaction Z-score,[6]; [18],-0.045 ± 0.33
same,promoter activity interaction Z-score,[6]; [19],-1.06 ± 0.73
same,promoter activity interaction Z-score,[6]; [20],-0.822 ± 0.7
same,promoter activity interaction Z-score,[6]; [21],-0.397 ± 0.29
same,promoter activity interaction Z-score,[6]; [22],-0.568 ± 0.58
